PubChem BioAssay (NCI)
This is part of a sample that, as a whole, favours compounds with a hit. Of some 83,000 tested, about 20% had one in any assay.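 Cell lines were cultured in 96-well plates, exposed to a single compound concentration, and assessed for percent growth 48 hours later.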 A number with no mark means an inactive call. Active and inactive are the calls of the source. The calls were made as follows: active = growth percent below 10; inactive = the rest.

Key:
Test in all cases: NCI-60 one-dose screen, 48 h (100 = growth as untreated, 0 = no growth, -100 = all killed)
Conditions in all cases: 10 µM unless noted
SK-MEL-2 melanoma = tested on: SK-MEL-2 melanoma
SN12C renal = tested on: SN12C renal
UO-31 renal = tested on: UO-31 renal
ACHN renal = tested on: ACHN renal
CAKI-1 renal = tested on: CAKI-1 renal
A498 renal = tested on: A498 renal
CCRF-CEM leukemia = tested on: CCRF-CEM leukemia
MOLT-4 leukemia = tested on: MOLT-4 leukemia
SR leukemia = tested on: SR leukemia
RPMI-8226 leukemia = tested on: RPMI-8226 leukemia
OVCAR-8 ovarian = tested on: OVCAR-8 ovarian
OVCAR-5 ovarian = tested on: OVCAR-5 ovarian
OVCAR-4 ovarian = tested on: OVCAR-4 ovarian
SK-OV-3 ovarian = tested on: SK-OV-3 ovarian
IGROV1 ovarian = tested on: IGROV1 ovarian
OVCAR-3 ovarian = tested on: OVCAR-3 ovarian
NCI/ADR-RES ovarian = tested on: NCI/ADR-RES ovarian
TK-10 renal = tested on: TK-10 renal
HS 578T breast = tested on: HS 578T breast

COc1ccc(NC(=O)CSc2nc3ccc(Cl)cc3c(=O)n2-c2ccccc2C(F)(F)F)c(OC)c1OC was tested. Which growth (SK-MEL-2 melanoma) did it give?
The growth was 53.3%.

And the growth (SN12C renal)?
The growth was 80.1%.

What about the growth (UO-31 renal) of the same molecule?
Its growth is 77.6%.

And the growth (ACHN renal)?
The growth was 61.2%.

What about the growth (CAKI-1 renal) of the same molecule?
Its growth is 78.4%.

And the growth (A498 renal)?
Its growth is 78.3%.

And the growth (CCRF-CEM leukemia)?
The growth was 33.7%.

And the growth (MOLT-4 leukemia)?
The growth was 106%.

And the growth (SR leukemia)?
The growth was 89.6%.

What about the growth (RPMI-8226 leukemia) of the same molecule?
Its growth is 83.3%.

What about the growth (OVCAR-8 ovarian) of the same molecule?
Its growth is 39.3%.

What about the growth (OVCAR-5 ovarian) of the same molecule?
Its growth is 96.9%.

What about the growth (OVCAR-4 ovarian) of the same molecule?
Its growth is -4.33% (active).

And the growth (SK-OV-3 ovarian)?
Its growth is 30.2%.

What about the growth (IGROV1 ovarian) of the same molecule?
The growth was 75.3%.

What about the growth (OVCAR-3 ovarian) of the same molecule?
Its growth is 82.5%.

And the growth (NCI/ADR-RES ovarian)?
The growth was 72.4%.

COc1ccc(C2CC(=O)Nc3c2c(C)nn3-c2nc3ccccc3[nH]2)cc1OC (stereo unspecified) was tested. Which growth (SK-MEL-2 melanoma) did it give?
Its growth is 77.8%.

And the growth (SN12C renal)?
Its growth is 89.9%.

What about the growth (UO-31 renal) of the same molecule?
Its growth is 52.4%.

And the growth (ACHN renal)?
The growth was 85.2%.

What about the growth (CAKI-1 renal) of the same molecule?
Its growth is 72.8%.

What about the growth (A498 renal) of the same molecule?
Its growth is 3.48% (active).

What about the growth (CCRF-CEM leukemia) of the same molecule?
Its growth is 5.82% (active).

What about the growth (MOLT-4 leukemia) of the same molecule?
Its growth is -31.5% (active).

What about the growth (SR leukemia) of the same molecule?
The growth was 32.8%.

What about the growth (RPMI-8226 leukemia) of the same molecule?
Its growth is 85.4%.

And the growth (OVCAR-8 ovarian)?
Its growth is 62%.

What about the growth (OVCAR-5 ovarian) of the same molecule?
Its growth is 111%.

And the growth (OVCAR-4 ovarian)?
Its growth is 62%.

What about the growth (SK-OV-3 ovarian) of the same molecule?
The growth was 17.7%.

And the growth (OVCAR-3 ovarian)?
The growth was 83.2%.

And the growth (NCI/ADR-RES ovarian)?
Its growth is 77.7%.

For COc1cc2c3c(c(=O)oc2cc1OS(=O)(=O)c1ccc(C(F)(F)F)cc1)CCCCC3, which growth (SK-MEL-2 melanoma) is on record?
The growth was 90.5%.

And the growth (SN12C renal)?
Its growth is 89.7%.

What about the growth (UO-31 renal) of the same molecule?
The growth was 92.6%.

What about the growth (TK-10 renal) of the same molecule?
The growth was 122%.

What about the growth (ACHN renal) of the same molecule?
Its growth is 72.5%.

What about the growth (A498 renal) of the same molecule?
Its growth is 86.3%.

What about the growth (CCRF-CEM leukemia) of the same molecule?
Its growth is 90.2%.

What about the growth (MOLT-4 leukemia) of the same molecule?
The growth was 95.9%.

And the growth (SR leukemia)?
Its growth is 58.6%.

What about the growth (RPMI-8226 leukemia) of the same molecule?
Its growth is 84.8%.

And the growth (OVCAR-8 ovarian)?
Its growth is 93.8%.

What about the growth (OVCAR-5 ovarian) of the same molecule?
Its growth is 79.6%.

And the growth (SK-OV-3 ovarian)?
The growth was 83%.

And the growth (IGROV1 ovarian)?
Its growth is 86.7%.

What about the growth (OVCAR-3 ovarian) of the same molecule?
The growth was 87.9%.

What about the growth (HS 578T breast) of the same molecule?
The growth was 56.4%.

And the growth (NCI/ADR-RES ovarian)?
Its growth is 76.3%.

For CCN(CC)P(=O)(N(CC)CC)N(CCCSC/C=C(\C)CC/C=C(\C)CCC=C(C)C)CCCN1CCN(C)CC1, which growth (SK-MEL-2 melanoma) is on record?
The growth was 118%.

What about the growth (SN12C renal) of the same molecule?
The growth was 92.9%.

What about the growth (UO-31 renal) of the same molecule?
The growth was 92.8%.

What about the growth (ACHN renal) of the same molecule?
Its growth is 119%.

What about the growth (A498 renal) of the same molecule?
The growth was 77.2%.

What about the growth (CCRF-CEM leukemia) of the same molecule?
Its growth is 87.2%.

What about the growth (MOLT-4 leukemia) of the same molecule?
The growth was 93.1%.

And the growth (SR leukemia)?
The growth was 22.9%.

And the growth (RPMI-8226 leukemia)?
The growth was 94.6%.

What about the growth (OVCAR-8 ovarian) of the same molecule?
Its growth is 97.1%.

And the growth (OVCAR-5 ovarian)?
The growth was 103%.

What about the growth (OVCAR-4 ovarian) of the same molecule?
The growth was 92.5%.

What about the growth (SK-OV-3 ovarian) of the same molecule?
The growth was 103%.

And the growth (IGROV1 ovarian)?
The growth was 110%.

And the growth (OVCAR-3 ovarian)?
The growth was 104%.

And the growth (NCI/ADR-RES ovarian)?
Its growth is 106%.

How did the growth (SK-MEL-2 melanoma) turn out when COc1cccc(C2CC(=O)Nc3c2c(C)nn3-c2nc3ccccc3[nH]2)c1OC (stereo unspecified) was run?
Its growth is 72.7%.

And the growth (SN12C renal)?
Its growth is 75.5%.

And the growth (UO-31 renal)?
Its growth is 73.1%.

And the growth (ACHN renal)?
The growth was 56.5%.

And the growth (CAKI-1 renal)?
The growth was 80.6%.

And the growth (A498 renal)?
The growth was -5.31% (active).

What about the growth (MOLT-4 leukemia) of the same molecule?
Its growth is -31% (active).

What about the growth (SR leukemia) of the same molecule?
The growth was 33.2%.

And the growth (RPMI-8226 leukemia)?
Its growth is 70.4%.

And the growth (OVCAR-8 ovarian)?
Its growth is 55%.

And the growth (OVCAR-5 ovarian)?
The growth was 114%.

What about the growth (OVCAR-4 ovarian) of the same molecule?
The growth was 74.4%.

What about the growth (SK-OV-3 ovarian) of the same molecule?
Its growth is 79.9%.

And the growth (OVCAR-3 ovarian)?
Its growth is 74%.

Which results are given for Cc1ccc(C(=O)c2sc3nc4c(cc3c2N)CCCC4)c(C)c1?
growth (SK-MEL-2 melanoma): -13.7% (active); growth (SN12C renal): 44.1%; growth (UO-31 renal): 30.8%; growth (ACHN renal): 46.4%; growth (CAKI-1 renal): 7.6% (active); growth (A498 renal): -10.8% (active); growth (CCRF-CEM leukemia): 6.69% (active); growth (MOLT-4 leukemia): 21.8%; growth (SR leukemia): 9.04% (active); growth (RPMI-8226 leukemia): -12.3% (active); growth (OVCAR-8 ovarian): 17.5%; growth (OVCAR-5 ovarian): 47.2%; growth (OVCAR-4 ovarian): 39.8%; growth (SK-OV-3 ovarian): 19.9%; growth (IGROV1 ovarian): 41.4%; growth (OVCAR-3 ovarian): 12%; growth (NCI/ADR-RES ovarian): 13.9%

What does the source list for COc1cc(C2C=C(C)N=C3SC=CN32)cc(OC)c1OC (stereo unspecified)?
growth (SK-MEL-2 melanoma): 115%; growth (SN12C renal): 105%; growth (UO-31 renal): 90%; growth (TK-10 renal): 107%; growth (ACHN renal): 115%; growth (A498 renal): 106%; growth (CCRF-CEM leukemia): 105%; growth (MOLT-4 leukemia): 102%; growth (SR leukemia): 106%; growth (OVCAR-8 ovarian): 103%; growth (OVCAR-5 ovarian): 109%; growth (OVCAR-4 ovarian): 108%; growth (SK-OV-3 ovarian): 112%; growth (IGROV1 ovarian): 111%; growth (HS 578T breast): 103%; growth (NCI/ADR-RES ovarian): 110%

COc1cc(-c2nc(-c3nc4ccccc4[nH]3)cc3c2[nH]c2ccccc23)cc(OC)c1OC was tested. Which growth (SK-MEL-2 melanoma) did it give?
Its growth is 23.9%.

And the growth (SN12C renal)?
Its growth is 40.4%.

What about the growth (UO-31 renal) of the same molecule?
Its growth is 24.3%.

What about the growth (ACHN renal) of the same molecule?
Its growth is 51.4%.

And the growth (CAKI-1 renal)?
The growth was 20%.

What about the growth (A498 renal) of the same molecule?
The growth was 44.8%.

What about the growth (CCRF-CEM leukemia) of the same molecule?
The growth was 16.8%.

And the growth (MOLT-4 leukemia)?
The growth was 44.3%.

And the growth (SR leukemia)?
Its growth is 45.2%.

And the growth (RPMI-8226 leukemia)?
Its growth is -4.95% (active).

And the growth (OVCAR-8 ovarian)?
Its growth is 13.2%.

And the growth (OVCAR-5 ovarian)?
The growth was 88.8%.

And the growth (OVCAR-4 ovarian)?
Its growth is 59.5%.

What about the growth (SK-OV-3 ovarian) of the same molecule?
The growth was 104%.

And the growth (IGROV1 ovarian)?
The growth was 18.9%.

And the growth (OVCAR-3 ovarian)?
Its growth is 31.7%.

And the growth (NCI/ADR-RES ovarian)?
The growth was 32.2%.

For O=C(O)c1ccc(-n2c(=O)c3ccccc3c3ccccc3c2=O)cc1, which growth (SK-MEL-2 melanoma) is on record?
Its growth is 93%.

And the growth (SN12C renal)?
Its growth is 107%.

And the growth (UO-31 renal)?
The growth was 74.8%.

And the growth (TK-10 renal)?
The growth was 97.9%.

And the growth (ACHN renal)?
The growth was 103%.

What about the growth (CCRF-CEM leukemia) of the same molecule?
The growth was 104%.

What about the growth (MOLT-4 leukemia) of the same molecule?
Its growth is 92.8%.

What about the growth (SR leukemia) of the same molecule?
Its growth is 87.6%.

What about the growth (RPMI-8226 leukemia) of the same molecule?
Its growth is 103%.

What about the growth (OVCAR-8 ovarian) of the same molecule?
Its growth is 111%.

What about the growth (OVCAR-5 ovarian) of the same molecule?
The growth was 99.6%.

What about the growth (OVCAR-4 ovarian) of the same molecule?
Its growth is 119%.

And the growth (SK-OV-3 ovarian)?
Its growth is 101%.

And the growth (IGROV1 ovarian)?
Its growth is 116%.

And the growth (OVCAR-3 ovarian)?
The growth was 111%.

And the growth (NCI/ADR-RES ovarian)?
The growth was 112%.
